Measurements as given in PubChem BioAssay AID1347138 (National Center for Advancing Translational Sciences (NCATS), 2019).
This is one part of the list. Inconclusive results are not listed. Activity calls are given as the source filed them. Calls come from the whole dose curve; as a rule, active = well fitted inhibition curve with a large enough effect; inconclusive = small, poorly fitted or top-dose-only effect; inactive = no such curve, though single readings can be large or run the other way.

Experiment: qHTS of pediatric cancer cell lines to identify multiple opportunities for drug repurposing: Orthogonal 3D caspase screen for TC32 cells
Conditions: TC32 3D spheroids, caspase-3/7 fluorescence imaging, 24 h; series mostly up to 30.7 µM; caspase activation, negative = activation: at the top concentration
Text: Drug repurposing or repositioning has been offered as a strategy for drug development in oncology programs. This approach has special potential for childhood cancers and other rare or orphan diseases, where the expected return on new drug development has been a disincentive to pharmaceuticals. […] In this project we exploit the poly-pharmacology of drugs to discover new indications via phenotypic screening of a panel of 19 well-characterized cell lines derived from solid tumors seen in children and adolescents. The goal is to identify approved drugs with previously unrecognized anticancer properties that has the potential to reveal new mechanisms and biological processes involved in carcinogenesis or drug resistance. We employed a titration-based paradigm (quantitative high-throughput screening or qHTS), where all compounds were tested at multiple concentrations for their effect on cell viability. Concentration-response curves (CRCs) were derived directly from the primary screen, and both potency and efficacy values were used to identify compounds with robust bioactivity profiles. […] These two assays will be used to validate active compounds and assess the correlation of compound's potency in 2D vs 3D cultures on selected cell lines. Assay Submitter: Nathalia J. Martinez, National Center for Advancing Translational Sciences, National Institutes of Health, Rockville, MD, USA; email: natalia.martinez@nih.gov Shen, M et al. Quantitative high-throughput phenotypic screening of pediatric cancer cell lines identifies multiple opportunities for drug repurposing. Oncotarget 2017 Dec 19;9(4):4758-4772. PMID 29435139.
The cells were obtained from University of North Carolina (UNC), Pediatric Preclinical Testing Program (PPT), and Coriell Institute (CI). qHTS apoptosis assay in 3D cultures: For the apoptosis assay, cells were assayed in phenol red-free growth media at a density of 1,000 cells/well. Thirty microliters of cells were dispensed into 384-well, ULA, round bottom plates (Corning) using a Multidrop dispenser. Plates were spun down at 1,000 rpm for 1 min and incubated at 37 C, 5% CO2, under a humidified atmosphere for 24 hours to allow spheroid formation. Ninety-two nanoliter of compounds and controls were subsequently transferred via GNF Pintool. Plates were sealed using a breathable seal (Diversified Biotech, Dedham, MA) and incubated for 24 hours at 37C before addition of CellEvent Caspase-3/7 green detection reagent (TheremoFisher Scientific). Staurosporine at final concentrations of 3 µM was used as positive control. Spheroids were imaged using bright-field and green (EX: […]) filters and analyzed with the Celigo Tumorsphere 1+2 application software. Spheroids were first identified using bright-field segmentation, and the average fluorescent intensity of the green channel was used to quantify caspase activation as percent activity based on neutral control DMSO and positive control.

Potency, active:
CC(NCc1ccc2c(c1)nc(NC(=O)c1ccc(-c3cn[nH]c3)s1)n2CC(C)(C)O)C(C)(C)C (stereo unspecified) 1.44 µM
COC(=O)Nc1nc2ccc(Sc3ccccc3)cc2[nH]1 11.4 µM
CC[C@]1(O)C[C@@H]2CN(CCc3c([nH]c4ccccc34)[C@@](C(=O)OC)(c3cc4c(cc3OC)N(C)[C@H]3[C@@](O)(C(=O)OC)[C@H](OC(C)=O)[C@]5(CC)C=CCN6CC[C@]43[C@@H]65)C2)C1 0.0722 µM

Caspase activation, negative = activation, inactive:
COc1c(C)c2c(c(O)c1C/C=C(\C)CCC(=O)O)C(=O)OC2 3.92%
CC1(C)O[C@@H]2C[C@@H]3[C@H]4C[C@@H](F)C5=CC(=O)C=C[C@]5(C)[C@@]4(F)[C@@H](O)C[C@]3(C)[C@]2(C(=O)CO)O1 -3.8%
C=C1C(=CC=C2CCC[C@]3(C)[C@@H]([C@H](C)C=C[C@H](C)C(C)C)CC[C@@H]23)C[C@@H](O)C[C@@H]1O -7.49%
